Assay outcomes (PubChem BioAssay)
ER stress death – protection against thapsigargin ER stress killing – CSM14.1 cells, ATP luminescence, primary screen | 0.33% of 48,000 active | CSM14.1 thapsigargin ER stress survival | relative survival (cellular ATP), % at 15 µg/mL (by protocol);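 active means survival measured by cellular ATP above 50% at 15 µg/ml in the first screen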;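 further: cell death triggered by about 15 µM thapsigargin; ATP read 24 h after thapsigargin was added; plate controls were thapsigargin with DMSO for no effect and DMSO without thapsigargin for full effect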
The depositor's hits bear a star. The full list was thinned out, with hits kept by preference.

SMILES | ER stress death
CCC(=O)N1c2ccccc2NC2=C(C(=O)CC(c3ccc(OC)cc3)C2)C1c1ccccc1 (stereo not given) | -1
COc1nccc(Nc2ccccc2)c1C#N | 2
COc1ccc(C2CC(=O)C3=C(C2)Nc2ccccc2NC3c2ccc(C)cc2)cc1 (stereo not given) | -3
COc1ccc(C2Nc3ccccc3NC3=C2C(=O)CC(c2ccc(OC)c(OC)c2)C3)cc1 (stereo not given) | 5
CCN(CC)CCOc1ccc(Cl)c(C)c1 | -4
CCC(=O)NC(c1ccc(N(C)C)cc1)c1ccc2cccnc2c1O (stereo not given) | 59*
CC1(C)CC(=O)C2=C(C1)Nc1ccccc1NC2c1ccc(-c2ccccc2)cc1 (stereo not given) | 121*
COc1cccc(-n2c(/C=C/c3cn(C)c4ccccc34)nc3ccccc3c2=O)c1 | 76*
COc1ccc(C2CC(=O)C3=C(C2)Nc2ccccc2NC3c2ccc3ccccc3c2)cc1 (stereo not given) | 50*
CCOC(=O)C(=CNc1ccc(Nc2ccccc2)cc1)C(=O)OCC | -5
CCOc1ccc(CN2CCN(C(=O)c3ccc([N+](=O)[O-])cc3)CC2)cc1 | -2
COc1ccc(OC)c(C2/C(=C(/O)c3ccccc3)C(=O)C(=O)N2c2nc3ccccc3s2)c1 (stereo not given) | -1
CN(C)c1nccc(N(Cc2ccccc2)Cc2ccccc2)c1C#N | 83*
COc1cccc(C2=NN(C(=O)c3ccc(C(C)(C)C)cc3)C(O)(C(F)(F)F)C2)c1 (stereo not given) | 1
COc1ccc(CCN=Cc2c(O)n(-c3c(Cl)cccc3Cl)c3ccccc23)cc1OC | 120*
CC(C)(C)c1cc(Br)ccc1OCC(=O)Nc1ccccc1C(F)(F)F | -2
O=C(Nc1cccc(S(=O)(=O)c2cccc(NC(=O)c3cccs3)c2)c1)c1cccs1 | 113*
COc1ccc(-c2nc3ccccc3o2)cc1NC(=O)c1cc2ccccc2cc1OC | 13
COc1ccc(CCN=CC2=C(O)CC(c3ccccc3)CC2=O)cc1OC (stereo not given) | 8
Nc1nc(SCCc2ccccc2)nc2sc3c(c12)CCC3 | -4
O=C(O)C1C2C=CC(O2)C1C(=O)N1CCN(C(c2ccccc2)c2ccccc2)CC1 (stereo not given) | -3
COc1ccc(C2Nc3ccc(C(=O)c4ccccc4)cc3NC3=C2C(=O)CCC3)cc1 (stereo not given) | -1
COc1ccc(N2CC(C(=O)N/N=C/c3ccc([N+](=O)[O-])cc3)CC2=O)cc1 (stereo not given) | -1
COc1c(Cl)cc(C(=O)N2CCN(c3ccc(-n4c(C)ccc4C)cc3[N+](=O)[O-])CC2)cc1Cl | 4
COc1cc(Cl)cc(/C=N/NC(=O)/C(=C\c2ccc3c(c2)OCO3)NC(=O)c2ccccc2)c1O | 5
SMILES | ER stress death
COc1ccc(S(=O)(=O)N2CCN(c3ccc(F)cc3)CC2)cc1 | 4
COC(=O)CN1C(=O)/C(=C\c2ccc(C)cc2)SC1=S | -5
COCCNC(=O)/C(=C/c1ccc(C(C)C)cc1)NC(=O)c1ccccc1 | 2
COc1ccc(CC(=O)Nc2sc3c(c2C(=O)Nc2ccccc2OC)CCC3)cc1 | 1
O=C(O)C1C2CCC(O2)C1C(=O)N1CCN(C(c2ccccc2)c2ccccc2)CC1 (stereo not given) | -3
O=C(CSc1nnc(-c2cccs2)n1-c1ccccc1)c1ccccc1 | 3
COc1cc(C2Nc3ccccc3NC3=C2C(=O)CC(c2ccc(Cl)cc2)C3)cc(OC)c1OC (stereo not given) | -1
O=C1NC(=O)N(c2ccc(Cl)cc2)C(=O)/C1=C\C=C\c1ccco1 | 54*
O=C(C(c1ccccc1)c1ccccc1)N1CCN(Cc2ccncc2)CC1 | -2
O=C1CC(c2ccc(Cl)cc2)CC2=C1C(c1cc3c(cc1[N+](=O)[O-])OCO3)Nc1ccccc1N2 (stereo not given) | 84*
O=C(c1ccc([N+](=O)[O-])cc1)N1CCN(Cc2cccnc2)CC1 | -8
CC(=O)N(C)c1ccc(N=Cc2c(C)[nH]c3ccccc23)cc1 | -1
O=C1C=Cc2ccccc2/C1=N/Oc1ccc2noc3c2c1C(=O)c1ccccc1-3 | -20
O=C(Nc1sc2c(c1C(=O)N1CCCCC1)CCCC2)c1cccs1 | 2
CCCC(=O)NC(c1ccc(Cl)cc1)c1ccc2cccnc2c1O (stereo not given) | 11
O=C1N=C2SC=CN2C(=O)C1Cc1ccccc1 (stereo not given) | 5
COC(=O)c1c(NC(=O)c2c(-c3ccccc3)noc2C)sc2c1CCCCC2 | 9
COc1ccc(N2C(=O)NC(=O)/C(=C\c3ccc(Oc4ccc([N+](=O)[O-])cn4)cc3)C2=O)cc1 | 1
O=C(CCNS(=O)(=O)c1ccccc1[N+](=O)[O-])Nc1ccc(Br)cc1 | 3
CC(C)(C)C1CCc2c(sc(NC(=O)c3cccs3)c2C(N)=O)C1 (stereo not given) | 3
CCOc1ccccc1CN(CCc1ccc2c(c1)OCO2)Cc1ccncc1 | 103*
CCn1c2ccccc2c2cc(CN3CCN(C(=O)c4ccncc4)CC3)ccc21 | 17
CN(C)c1ccc(C2Nc3ccc(C(=O)c4ccccc4)cc3NC3=C2C(=O)CCC3)cc1 (stereo not given) | 97*
O=C(O)/C=C/C(=O)Nc1ccc(OC(F)(F)Cl)cc1 | 108*
CC(C)Cn1cc(F)c(=O)n(CC(C)C)c1=O | 10
SMILES | ER stress death
CCOc1ccc(Nc2nc(-c3c(C)nc4sccn34)cs2)cc1 | 93*
O=C(N/N=C/c1ccc(Cl)c([N+](=O)[O-])c1)/C(=C\c1ccc2c(c1)OCO2)NC(=O)c1ccccc1 | 81*
CCOC(=O)c1ccc(NC(=O)COc2ccccc2Cl)cc1 | 8
O=C1CC(c2ccccc2)CC2=C1C(c1ccc(F)c(Br)c1)Nc1ccccc1N2 (stereo not given) | 6
O=C(CC(c1ccccc1)c1ccccc1)N1CCN(Cc2ccccc2)CC1 | 9
Cc1cccc(C)c1-n1c(C)cc(/C=N/NC(=O)c2ccncc2)c1C | 5
CC1=C(C(=O)OCCCc2ccccc2)C(c2ccc(Cl)c(Cl)c2)CC(=O)N1 (stereo not given) | 1
COc1ccc(S(=O)(=O)N2CCN(Cc3ccccc3C)CC2)cc1 | -1
Cc1ccc(CO/N=C(\N)c2nonc2N)c(C)c1 | -2
COc1cc(OC)cc(C(=O)N2CCN(Cc3ccccn3)CC2)c1 | 0
O=C(c1ccccc1F)N1CCN(Cc2cccc(F)c2)CC1 | 0
CCN(CC)CCSc1nc(O)c(CC(C)C)c(=O)[nH]1 | -2
COc1ccc(Br)cc1/C=C/C(=O)c1cccs1 | 9
COc1ccc(CN2CCN(Cc3cc(Br)ccc3OC)CC2)c(OC)c1 | -4
